Compounds with a hit are over-represented: about 1.2% of the library has one in this group of screens.
TcdB GH inh = blocks C. difficile toxin B glycohydrolase activity; P18177; TcdB glycohydrolase enzymatic assay, plate reader; inhibition, % at 9.99 µM; actives 0.24% (n = 350,000); AID 652162; in the data active = inhibition above about 10%
Mtb BioA inh = inhibitors of Mycobacterium tuberculosis BioA enzyme | actives 0.096% (n = 360,000) | purified M. tuberculosis BioA enzyme, plate reader | AID 602481 | inhibition, % at 9.99 µM; in the data active = inhibition above about 40%
PfHsp40 rescue = compounds rescuing yeast from Plasmodium falciparum HSP40 toxicity; actives 0.68% (n = 340,000); S. cerevisiae expressing PfHsp40, growth rescue, ATP luminescence; AID 504582; growth rescue, % at 12.5 µM; in the data active = growth rescue above about 28%, passing the limit was not always enough;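 note: yeast W303a lacking pdr1 and pdr3 grown in galactose medium; growth measured after three days at 30 °C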
Yp Topo-I inh = blocks Yersinia pestis topoisomerase I activity; activity, % at 10 µM; Y. pestis Topo-I cleavage product accumulation, plate reader; actives 0.064% (n = 360,000); in the data active = activity above about 50%, passing the limit was not always enough
Vc quorum ag = induces V. cholerae light production without autoinducers; V. cholerae BH1578 lux reporter, luminescence, 6 h; activation, % at 18.7 µM; actives 0.16% (n = 350,000); in the data active = activation mostly above about 9.7%, no sharp cut-off
DUSP3 inh = DUSP3 (human) phosphatase inhibition | P51452 | recombinant VHR phosphatase, pNPP absorbance | inhibition, % at 13.3 µM | actives 0.52% (n = 290,000); in the data active = inhibition above about 50%
Numbers without * were called inactive; i = inactive; . = not tested or not shown; ! = not confirmed by another sample.

SMILES	TcdB GH inh	Mtb BioA inh	PfHsp40 rescue	Yp Topo-I inh	Vc quorum ag	DUSP3 inh
CCN(Cc1ccc(OC)c(COC)c1)CC1CCCN(CCc2cccc(OC)c2)C1 (stereo not drawn)	0	-1	1	23	-1	54*
Cc1onc(-c2ccccc2)c1C(=O)NC(=S)NNC(=O)c1cc(-c2ccc(F)cc2)n[nH]1	0	0	235*	-10	-2	16
CC1(C)Cc2nc(Cl)c(C#N)cc2CO1	10*	-1	-1	4	0	9
O=C(N[C@H]1CC[C@H](CCn2cc(-c3cccnc3)nn2)O[C@H]1CO)c1ccccc1F	0	7	.	.	.	.
CCN1CCN(c2c(S(=O)(=O)c3ccc(Cl)cc3)cnc3ccccc23)CC1	1	.	.	.	.	.
COCCn1c(SCC(=O)Nc2ccc(OC)cc2OC)nc2ccccc2c1=O	1	1	-1	2	i	51*
CC(C)Cc1nc(SCc2cccnc2)c2c(=O)n(C)c(=O)n(C)c2n1	0	.	33*	6	-1	23
O=C(COC(=O)c1ccc([N+](=O)[O-])o1)NC1CCCCC1	3	-1	213*	1	i	.
Cc1ccc(CN=C(N)Nc2nc(C)cc(C)n2)cc1	0	1	0	2	-1	57*
N=c1c2c(-c3ccccc3)c(-c3ccccc3)n(Cc3ccco3)c2ncn1CCCN1CCOCC1	1	.	0	15	i	14
COc1ccc(-c2ccc3c(c2)[C@@H]2[C@@H](CCN2C(=O)C2CC2)[C@H](CO)N3C)cc1	13*	-2	.	.	.	.
CC(C)CC(=O)N1CCN(Cc2ccc(Cl)cc2)CC1	1	3	0	8	i	20
CCOC(=O)c1c(C)[nH]c(C)c1C(=O)CSc1nc2ccccc2n1CC	2	.	1	1	0	55*
CC1CCC(C(=O)NC(C(=O)NCCN2CCC(C)CC2)C(C)C)CC1 (stereo not drawn)	.	.	46*	8	0	10
CCOC(=O)C1=C(CN2CCN(C(=O)c3ccco3)CC2)NC(=O)NC1c1ccc(Cl)cc1 (stereo not drawn)	-2	-1	0	31	i	16
O=C(O)c1cccc2c1NC(C(=O)O)C1CC(Sc3ccccc3[N+](=O)[O-])C(Cl)C21 (stereo not drawn)	.	8	55*	-29	i	-2
CC(=O)N1CC[n+]2c(-c3ccc(Cl)cc3)csc21	1	.	66*	1	0	-3
CCn1c(CNc2ccc(Cl)cc2)nnc1SCc1ccc(Cl)cc1	.	4	166*	18	i	4
C(=N\Nc1nncc2ccccc12)/c1ccccn1	-1	1	413*	9	0	-12
OCCC1CN(Cc2cn[nH]c2C2CCCCC2)CCN1Cc1ccccc1 (stereo not drawn)	1	2	0	2	0	31
O=C(NC(=S)Nc1cccc(NC(=O)c2ccccc2Cl)c1)c1cccs1	0	-2	0	3	-2	1
COc1ccc(N2CCN(Cc3nc(Cc4cccc(F)c4)no3)C(C)C2)cc1 (stereo not drawn)	-1	0	3	7	1	31
C[C@@H]1CN([C@@H](C)CO)C(=O)c2cc(NS(C)(=O)=O)ccc2O[C@@H]1CN(C)S(=O)(=O)c1ccc(Cl)cc1	.	-2	.	.	.	.
Cc1ccc2nc(NC(=O)c3ccc(NS(=O)(=O)c4cccs4)cc3)sc2c1	-1	.	-1	-5	0	56*
CCC1(CC)NC(=O)N(CC(=O)OCC(=O)NC(=O)c2ccc(Cl)cc2)C1=O	-1	.	0	-4	0	-11
SMILES	TcdB GH inh	Mtb BioA inh	PfHsp40 rescue	Yp Topo-I inh	Vc quorum ag	DUSP3 inh
CN(C)S(=O)(=O)c1ccc2c(c1)nc(CCC(=O)NCc1ccc(Cl)cc1)n2C	-1	.	45*	6	i	10
Cc1ccc(C(=O)c2no[n+]([O-])c2C(=O)c2ccc(C)cc2)cc1	0	.	0	-7	i	54*
Cc1cc(C)n2nc(SCC(=O)N3CCC4(CC3)OCCO4)nc2n1	.	5	-1	0	0	29
CCCn1c(O)c(N=NC(=O)CNC(=O)Cc2ccc(OC)cc2)c2ccccc21	4	-1	0	17	439*	1
Cc1cccc(C2=NN(c3ccccc3)[C@@H](C(=O)N3CCOC3=O)[C@@H]2C)c1	1	2	33*	-4	i	.
CCN1/C(=C/c2cccc[n+]2C)Sc2ccc(OC)cc21	-1	-1	1	-1	0	7
CC(C)(C)OC(=O)N1CCCC1C(=O)O (stereo not drawn)	.	-3	0	0	-1	-15
CC(=O)Nc1ccc(N2CCCCC2)cc1	.	1	0	-3	i	30
COc1ccc(CN(C)CC2CCCN(CCc3ccc(F)cc3)C2)c(OC)c1OC (stereo not drawn)	2	1	0	-4	-2	60*
C=CCN(CC=C)S(=O)(=O)c1ccc(NC(=S)NC(=O)c2ccco2)cc1	.	0	55*	22	-1	0
O=C(NCCc1ccccc1)[C@@H]1[C@@H](CO)[C@@H]2Cn3c(cccc3=O)[C@H]1N2C(=O)C1CCC1	-5	-2	.	.	.	.
CSc1cccc(CN2CCC(CCC(=O)NC3CC3)CC2)c1	1	-1	1	-5	-1	51*
COc1cc(C)ccc1OCCOc1c(C)cccc1Cl	.	.	3	3	5	24
Cc1oc(-c2ccccc2F)nc1CS(=O)CC(=O)NCc1ccc2c(c1)OCO2 (stereo not drawn)	0	-1	0	8	0	-21
CCn1c(SCC(=O)NCC(=O)Nc2ccc(F)cc2)nnc1-c1cccs1	.	6	0	2	25*	30
CN(C)S(=O)(=O)Oc1cccc(C(=O)Nc2ccc(Cl)c(Cl)c2)c1	.	1	233*	-11	1	7
CCCCCCCCCCOC(=O)NC1CCS(=O)(=O)C1 (stereo not drawn)	0	.	3	20	0	24
Cc1ccc(C(C)NC(=O)c2ccco2)cc1 (stereo not drawn)	.	0	-1	0	-1	-5
Cc1cccc(-n2c(Cc3ccccc3)nnc2SCC(=O)N2CCOCC2)c1	3	2	1	13	0	15
COc1ccc(S(=O)(=O)N2CCN(Cc3ccccc3[N+](=O)[O-])CC2)cc1	1	.	-1	10	-1	.
COc1ccc(-c2csc(NC(=O)CC(NC(C)=O)c3ccccc3)n2)cc1OC (stereo not drawn)	-1	1	0	11	0	30
COc1cc(C(=O)NCC(c2cccs2)N2CCOCC2)cc(Br)c1OCc1ccccc1 (stereo not drawn)	1	-4	132*	24	-1	.
O=C(O)c1ccc2c(c1)C(=O)/C(=C\c1ccco1)C2=O	-2	.	-1	-6	0	22
Clc1ccc2nc(-c3ccccc3)c(Cc3ccccc3)n2c1	3	-1	.	45	-1	.
CN1CCN(C(=O)c2cc3c(c(-c4cccc(-c5cccc(F)c5)c4)n2)[C@H](CCO)N(S(=O)C(C)(C)C)C3)CC1 (stereo partly drawn)	0	-3	.	.	.	.

Screening results as filed in PubChem BioAssay.
